The list is not random: actives were taken first. Their share in the collection is about 0.51%.
phage Ecoli inh – growth loss of phage-infected E. coli, primary screen, RecBCD inhibitor project, absorbance, with phage, HTS; AID 651602, 2012; hit rate 0.26% among 360,000; inhibition, % at 11.9 µM; in the data active = inhibition above about 11%
E coli growth-1 – E. coli growth inhibition, primary screen, OD600; hit rate 0.21% among 330,000; Escherichia coli growth, 23 h; stronger effect = lower value; OD600 absorbance (test concentration not listed);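 active = OD600 absorbance below the run mean of sample wells minus 3.6 SD, in any replicate, cut at about 0.56 in these data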
AddAB inh – growth inhibition of E. coli expressing H. pylori AddAB, primary screen, AddAB inhibitor project, absorbance. inhibition, % at 11.9 µM. hit rate 0.29% among 330,000. AID 435030, 2010; in the data active = inhibition above about 12%;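 note: 0% = vehicle wells of infected cells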
Tat transport – E. coli Tat export inhibitors, primary screen, MC4100, TorA-mCherry reporter, fluorescence, single point. inhibition, % at 10 µM. hit rate 0.036% among 340,000. AID 488895, 2010;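 active = mean replicate inhibition at least 50% and at least half of replicates individually reaching 50%; inconclusive = only one of the two criteria met; inactive = neither criterion met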;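 note: exported cargo escapes ClpAP degradation while cytoplasmic cargo is degraded and loses fluorescence; 0% = median of neutral control wells and 100% = median of NaSCN control wells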
E coli growth-2 – E. coli V3065 growth inhibition, primary screen, counter-screen for AddAB inhibitor project, absorbance, OD600. hit rate 0.27% among 330,000. 18 h. inhibition, % at 11.9 µM;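 active = inhibition above the campaign's mean inhibition across all tested compounds plus 3 SD, cut at about 9.9% in these data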;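 note: uninfected addAB+ strain grown without phage in ampicillin broth; 0% = DMSO wells and 100% = ciprofloxacin 0.95 µg/ml wells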
AddAB confirm – growth loss of phage-infected E. coli expressing H. pylori AddAB, confirmation, AddAB inhibitor project, absorbance, E. coli V3065, T4 phage, triplicate | inhibition, % at 11.9 µM | shares compounds with AddAB inh | OD; T4 phage with gene 2 nonsense mutations | hit rate 64% among 880;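 active = mean inhibition above a set limit taken from the earlier primary screen, cut at about 13% in these data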;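 note: higher means less bacterial growth since AddAB block lets phage replicate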
RecBCD counter – growth loss of RecBCD+ E. coli with mutant T4 phage, counter-screen for AddAB inhibitor project, absorbance, V66 E. coli; shares compounds with AddAB inh; OD growth; inhibition, % at 11.9 µM; hit rate 73% among 880; AID 488955, 2010;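 active = mean inhibition above the mean of solvent-only control wells plus 3 SD, cut at about 4% in these data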;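 note: optical density read after an 18 h incubation at 37 °C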
Bact viability – bacterial viability inhibition counter-screen, confirmation, counter-screen for AddAB inhibitor project, absorbance; hit rate 35% among 880; shares compounds with AddAB inh; absorbance (AddAB counterscreen); AID 488956, 2010; inhibition, % at 11.9 µM; in the data active = inhibition above about 25%
RecBCD conf – growth loss of phage-infected RecBCD+ E. coli, confirmation, RecBCD inhibitor project, absorbance, E. coli V66, T4 gene 2 phage | shares compounds with phage Ecoli inh | E. coli V66 + T4 2- phage, growth OD | inhibition, % at 11.9 µM | hit rate 45% among 890 | AID 651982, 2013;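 active = mean inhibition over triplicates exceeding the hit threshold derived in the original primary screen, cut at about 11% in these data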
Ecoli viability – E. coli viability inhibition, counter-screen for RecBCD inhibitor project, absorbance, high throughput. shares compounds with phage Ecoli inh. absorbance (OD) growth. inhibition, % at 11.9 µM. hit rate 29% among 890. AID 651983, 2013; in the data active = inhibition above about 20%;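 note: E. coli strain V66 grown with compound alone and no phage infection; 0% = bacteria with DMSO vehicle only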
AddAB phage OD – growth loss of phage-infected AddAB-carrying E. coli, confirmation, counter-screen for RecBCD inhibitor project, absorbance, E. coli V3065, T4 phage; shares compounds with phage Ecoli inh; E. coli expressing H. pylori AddAB + T4 phage, OD growth; gene 2 mutant T4, recBCD-deleted host; inhibition, % at 11.9 µM; hit rate 45% among 890;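 active = mean inhibition above the solvent-only control wells' mean plus 3 SD, cut at about 22% in these data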;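 note: higher means less bacterial growth from phage killing when AddAB is blocked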
An asterisk follows results filed as active; ? = inconclusive; . = not tested or not shown.

SMILES	phage Ecoli inh	E coli growth-1	AddAB inh	Tat transport	E coli growth-2	AddAB confirm	RecBCD counter	Bact viability	RecBCD conf	Ecoli viability	AddAB phage OD
CC(=CC(=O)c1ccc(F)cc1)NCc1ccc2c(c1)OCO2	.	0.712	.	.	.	.	.	.	.	.	.
Brc1ccc(N/N=C(/N=Nc2nn[nH]n2)c2ccccc2)cc1	26.3*	.	29.7*	15.0	30.3*	21.5*	25.9*	25.4*	21.0*	22.9*	27.6*
Cc1nnc(NCCc2ccccc2)c2ccccc12	13.0*	0.524	18.0*	10.2	15.5*	9.8	8.5*	10.0	1.6	6.3	5.8
C[C@@]12CCC=CC1C(c1ccc3ccccc3c1Br)N(Cc1ccccc1)C2=O (some centres not stated)	.	0.7	.	.	.	.	.	.	.	.	.
COC(=O)C(Cc1ccccc1)N(C)S(=O)(=O)c1cccc(S(=O)(=O)N(C)C(Cc2ccccc2)C(=O)OC)c1 (configuration not stated)	.	0.722	.	.	.	.	.	.	.	.	.
O=C(NC(=S)NNC(=O)c1cc2ccccc2cc1O)c1ccco1	19.9*	.	15.4*	-17.0	16.6*	15.4*	24.2*	18.1	13.7*	17.4	20.3
O=C(Nc1ccccc1)C1CC=CC2CCN(Cc3ccccc3)C(=O)C21 (configuration not stated)	.	0.708	.	.	.	.	.	.	.	.	.
S=C1NCC(CC2CCCCC2)N1CCCCC1CCCCC1 (configuration not stated)	.	0.719	.	.	.	.	.	.	.	.	.
O=[N+]([O-])c1ccc(/C=N/N=C/c2ccc([N+](=O)[O-])o2)o1	7.9	.	.	-1.7	.	.	.	.	.	.	.
O=c1[nH]cc(F)c(=O)[nH]1	53.1*	.	47.8*	11.3	44.1*	45.1*	37.8*	40.9*	62.8*	53.3*	69.7*
Cc1ccc2ccc(C(Nc3ccccc3)c3ccc(C(C)C)cc3)c(O)c2n1 (configuration not stated)	9.3	.	.	.	.	.	.	.	.	.	.
NC(=O)c1oc2ccccc2c1NC(=O)c1ccc([N+](=O)[O-])o1	23.0*	0.488*	99.2*	-3.3	98.5*	100.8*	26.1*	101.3*	17.7*	22.3*	100.0*
CCC(=O)NC(C)c1cc(Cl)c2cccnc2c1O (configuration not stated)	6.9	0.686	-3.7	0.1	-3.9	.	.	.	.	.	.
FC(F)(F)c1ccc(CN2CC3C(c4ccc(Cl)nc4)C4(c5cccnc5)CC3(C4)C2c2ccccc2)cc1 (configuration not stated)	.	0.718	.	.	.	.	.	.	.	.	.
O=C(NNC(=O)c1ccc([N+](=O)[O-])o1)c1ccccc1	26.1*	0.352*	67.6*	-1.7	85.7*	102.6*	22.8*	70.5*	18.0*	21.5*	102.1*
COC(=O)[C@]1(CC(C)C)NC(c2ccc(-c3ccc4c(c3)OCO4)cc2)C2C(=O)N(C)C(=O)C21 (some centres not stated)	.	0.7	.	.	.	.	.	.	.	.	.
O=C(C1=CC(C2CCCCC2)CC(OCCCCO)O1)N1CCN(Cc2ccccc2)CC1 (configuration not stated)	.	0.651	.	.	.	.	.	.	.	.	.
C=CCc1cccc(/C=N/NC(=O)CNc2ccccc2OC)c1O	13.6*	.	13.1*	1.8	7.9	16.2*	10.4*	13.3	7.6	8.7	10.8
O=C1c2ccccc2NC(c2ccc(-c3ccc(Br)cc3)o2)N1O (configuration not stated)	23.3*	0.621	24.4*	-25.9	23.7*	18.6*	18.1*	16.7	14.3*	14.1	14.9
COc1cc(Cc2cnc(N)nc2N)cc(OC)c1OC	100.6*	0.064*	99.0*	-28.2	99.7*	98.2*	99.8*	100.0*	101.3*	102.3*	101.5*
CCOC(=O)C1=Nc2ccccc2C1=[N+]=[N-]	91.2*	.	97.8*	10.8	96.2*	100.2*	97.9*	100.5*	97.8*	99.1*	100.8*
O=c1[nH]c(=O)n([C@H]2C[C@H](O)[C@@H](CO)O2)cc1F	86.9*	.	100.0*	44.5	84.3*	80.9*	68.7*	77.5*	78.7*	79.1*	91.3*
C=CCc1cccc(/C=N/NC(=O)CCC(=O)Nc2ccc(F)cc2)c1O	13.2*	.	13.1*	8.7	10.6*	14.4*	15.7*	13.0	10.1	10.0	7.5
Cc1ccc2ccc3cccnc3c2n1	-1.3	.	-1.5	8.6	-3.4	.	.	.	.	.	.
CCCCCC(=O)Nc1cccc(C2=NOC3(C2)CC(C(N)=O)N(C(=O)CCCCC)C3)c1 (configuration not stated)	.	0.69	.	.	.	.	.	.	.	.	.
SMILES	phage Ecoli inh	E coli growth-1	AddAB inh	Tat transport	E coli growth-2	AddAB confirm	RecBCD counter	Bact viability	RecBCD conf	Ecoli viability	AddAB phage OD
O=C1C=C(c2cccc(CO)c2)CC(c2ccc(F)cc2)C1 (configuration not stated)	.	0.665	.	.	.	.	.	.	.	.	.
COc1cc(Cc2cc(N)nc(N)n2)cc(OC)c1OC	94.6*	0.051*	101.2*	-6.6	101.3*	98.6*	99.2*	98.5*	103.1*	104.5*	103.1*
Cc1cc2ncn(/N=C/c3ccc([N+](=O)[O-])o3)c2cc1C	13.6*	.	85.8*	3.2	31.5*	99.3*	11.6*	46.4*	5.3	7.5	57.4*
O=C(/C=C/c1cccs1)NC(=S)NNC(=O)c1ccccc1O	20.6*	0.602	25.7*	-0.2	22.5*	19.2*	22.5*	19.7	10.5	17.4	23.1*
O=C1c2ccccc2NC(c2ccc(-c3ccc(F)cc3)o2)N1O (configuration not stated)	2.1	.	6.9	-4.7	6.2	.	.	.	.	.	.
CCn1cc(C(=O)NN)c(=O)c2cc(F)c(N3CCCCC3)cc21	-1.1	0.683	.	-6.9	.	.	.	.	.	.	.
COC(=O)[C@@]1(Cc2ccc(F)cc2)C2c3cc(C(=O)N(C)C)n(CCc4ccc(OC)c(Br)c4)c3CC2CN1C(=O)c1ccccc1 (some centres not stated)	.	0.778	.	.	.	.	.	.	.	.	.
COc1ccc(NC(=O)CC2C(=O)N(c3cccc(C)c3)C(=O)N2C2CCCCC2)cc1 (configuration not stated)	1.9	0.742	0.2	-3.8	0.5	.	.	.	.	.	.
COc1ccc2c(c1)OCC1C2N2C(=O)CN(Cc3ccc(C)cc3)C(=O)[C@@]2(C)C1c1ccccc1 (some centres not stated)	.	0.73	.	.	.	.	.	.	.	.	.
